Assay outcomes (PubChem BioAssay)
Hits are enriched below; roughly 19% of the tested compounds scored in any of these assays.
HT1080 IDH1KD tx: kills HT-1080 cells with IDH1 knockdown. HT-1080 IDH1 knockdown viability, ATP luminescence, 48 h. Potency, µM (titrated, usually from 46.1 µM), without a hit: at the top dose activity, negative = toxicity, hits mostly cytotoxic. AID 686971. actives 2% (n = 360,000);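 further: potency means the concentration at half of the fitted maximal effect; 0% = DMSO wells and -100% = cell-free medium wells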
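In this qHTS, HT-1080 cells depleted of IDH1 are exposed for 48 h at 37 °C to compound titrations. Toxicity is scored from CellTiter-Glo luminescence, with DMSO as full viability and medium alone as none.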
HT1080NT lethal: kills 2HG-producing HT-1080-NT fibrosarcoma cells; HT-1080-NT fibrosarcoma viability, CellTiter-Glo ATP luminescence, 48 h; Potency, µM (series often up to 46.1 µM), without a hit: at the highest dose activity, negative = less viability, actives largely listed as cytotoxic; actives 1.6% (n = 360,000);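 further: NT is the 2HG producing partner of a matched IDH1 knockdown line; potency means the concentration at half of the fitted maximal effect; 0% = DMSO-treated cells and -100% = media-only wells without cells; nearly all actives have a fitted effect of over 55% in size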
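Luminescent CellTiter-Glo readout after 48 hours of compound exposure at 37 degrees C defined viability of HT-1080-NT cells. Activity was normalized to DMSO wells and cell-free media wells; concentration-response curves were fitted and assigned curve classes.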
TDP1 cell CPT: DT40-hTDP1 cell growth loss with CPT. chicken DT40 Tdp1-/-;hTDP1 cells + 20 nM CPT, ATP luminescence, 48 h. Potency, µM (top dose mostly 46.2 µM), for inactives: top-dose activity change, negative = growth inhibition, actives largely listed as inhibitors. actives 12% (n = 420,000); further: potency means the concentration at half of the fitted maximal effect; nearly all actives have a fitted effect of over 55% in size
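Chicken DT40 Tdp1-/- cells stably complemented with human TDP1 were seeded at 400 cells/well in medium containing 20 nM camptothecin, exposed to pin-transferred compounds, and grown at 37 °C for at least 48 hr. Viability was read as ATP luminescence.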
TDP1 cell noCPT: qHTS for Inhibitors of human tyrosyl-DNA phosphodiesterase 1 (TDP1): qHTS in cells in absence of CPT. Potency, µM (titrated, usually from 46.2 µM), inactives show at the highest dose activity change, negative = growth inhibition, most hits filed as inhibitors. actives 15% (n = 420,000). DT40 Tdp1-/- hTDP1 cells, no CPT, ATP luminescence, 48 h; further: potency means the concentration at half of the fitted maximal effect; nearly all actives have a fitted effect of over 55% in size
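No-CPT arm: Tdp1-/-;hTDP1 DT40 cells (400/well) plus compounds, incubated ≥48 hr at 37 °C. Readout CellTiter-Glo luminescence.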
IL-1B inflam inh: blocks inflammasome-driven IL-1 beta release. THP-1 LPS/ATP IL-1B secretion, AlphaLISA, 16 h; stronger effect = lower value. activity change, % at 57.5 µM. actives 4.7% (n = 360,000). AID 743279; in the data active means activity change below about -50%; inconclusive means mostly about -30% to -49%
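Secreted IL-1B measured by AlphaLISA bead assay after 16 h compound exposure of THP-1 cells; compounds (final up to 57.5 uM) added 1 h before LPS (250 ng/mL) and ATP (1.25 mM) stimulation; lower signal means less secretion.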
An asterisk follows results filed as active; ? = inconclusive; . = no result shown; [ ] = remark or other dose. Unless noted, the call rests on the fitted dose curve; in most records, active means well fitted curve in the direction sought with a large enough effect; inconclusive means small, poorly fitted or top-dose-only effect, or another doubt; inactive means no such curve, though single readings can be large; an effect the other way counts as inactive or inconclusive. Unless noted, on the % scale 0 is the no-effect control and ±100 the full control effect.

SMILES | HT1080 IDH1KD tx | HT1080NT lethal | TDP1 cell CPT | TDP1 cell noCPT | IL-1B inflam inh
Cc1ccccc1OCCC(=O)Nc1ccc(S(=O)(=O)N2CCCC2)cc1 | -21% | -15% | 21µM* | 15µM* | 23
O=C(NCc1ccco1)/C(=C/c1cccc(C(F)(F)F)c1)c1nc2ccccc2[nH]1 | ? | ? | 9.2µM* | 5.8µM* | -115*
CCN(CC(=O)Nc1ccc2c(c1)OCCO2)CC(=O)Nc1ccccc1C(F)(F)F | 1% | 6% | -28% | -23% | 12
CCOc1cc(/C=C2\SC(=N)N(c3nonc3N)C2=O)ccc1OCCN1CCOCC1 | -14% | 0% | 13µM* | 21µM* | -29
CN1CCc2nc(SCc3ccc(Cl)cc3)c(C#N)c(-c3cccs3)c2C1 | ? | -10% | 16µM* | ? | -12
Cc1ccc(SCc2cn3cc(Cl)ccc3n2)cc1 | -7% | 0% | -14% | -29% | -3
Cc1ccc2oc(C(=O)N(Cc3ccccc3F)C3CCS(=O)(=O)C3)c(C)c2c1 (centres undefined) | . | . | ? | 23µM* | .
Cn1nc(-c2ccc(NCCO)c([N+](=O)[O-])c2)c2ccccc2c1=O | -12% | 1% | 14% | -2% | -12
COc1ccc(Br)cc1CNC(=O)C1CCCCN1S(=O)(=O)c1ccc(F)cc1 (centres undefined) | . | . | -30% | -29% | .
CCOc1ccc(-c2nnc(-c3ccc(OC)cc3)o2)cc1 | 30% | ? | -20% | -21% | -20
COc1cccc(OC)c1C(=O)Nc1c(C(=O)N2CCN(C)CC2)oc2ccccc12 | 0% | 4% | 1% | 3% | 13
N#Cc1nc(-c2ccc(F)cc2)oc1N1CCCC1 | 9% | 12% | 7.3µM* | 21µM* | -12
Cc1ccccc1CCNC(=O)c1cc2cc(S(=O)(=O)N3CCCCC3)ccc2n1C | . | . | 10µM* | 18µM* | .
Cc1ccc(S(=O)(=O)Oc2ccc(C3C4=C(CCCC4=O)OC4=C3C(=O)CCC4)cc2)cc1 | 4% | 2% | 23µM* | 16µM* | 31
CCCNC(=O)Cn1cnc2sc(C(=O)Nc3cc(OC)c(OC)c(OC)c3)c(C)c2c1=O | 2% | 0% | 11% | 9% | -11
Cc1cccc(N2CCN(C(=O)CSCc3c(C)noc3C)CC2)c1C | ? | 4% | 21µM* | 7.3µM* | -14
Cc1ccc(NC(=O)CN2C(=O)c3ccccc3S2(=O)=O)c(C)c1 | -5% | ? | -21% | 29% | -5
COc1cc(CN2CCC(CO)(Cc3cccc(C(F)(F)F)c3)CC2)ccc1F | -7% | 1% | 21µM* | 23µM* | -52*
COc1cc2cnc(-c3ccccc3)c(C(=O)c3ccc(F)cc3)c2cc1OC | -1% | 0% | 18µM* | 23µM* | -9
CCn1cc2c(n1)-c1c(oc(C(=O)Nc3cccc(C)c3C)c1C)CC2 | . | . | ? | 15µM* | .
C[C@@H](NC(=O)[C@@H]1CCCN1C(=O)[C@@H]1CCCN1C(=O)c1cccs1)c1ccccc1 | -11% | 7% | 2% | -12% | 0
CC(=O)c1cccc(NCC(=O)Nc2cc(S(=O)(=O)N3CCCCC3)ccc2C)c1 | -6% | 0% | 16µM* | ? | -4
COCCOc1nc2c(c(=O)n(C)c(=O)n2C)n1CCc1ccccc1 | -6% | -1% | -23% | -29% | 20
Cc1cc(N/N=C/c2ccc(Cl)cc2)nc(NCc2ccccc2)n1 | -21% | -4% | 21µM* | 8.2µM* | -84*
CCOCCCN(C(=O)CCC(=O)Nc1cc(C)on1)C(C(=O)NC(C)(C)C)c1ccccc1Cl (centres undefined) | 0% | 10% | -3% | -22% | -6
SMILES | HT1080 IDH1KD tx | HT1080NT lethal | TDP1 cell CPT | TDP1 cell noCPT | IL-1B inflam inh
O=C(NC(c1ccccc1)c1ccsc1)C1CCN(CCOc2ccc(Cl)cc2Cl)CC1 (centres undefined) | 16µM* | 18µM* | ? | ? | -68*
Cc1nn(CCCC(=O)NCc2ccccc2)c(=O)c2cc3sccc3n12 | . | . | 1% | -27% | .
Nc1ccc(N2CCN(c3cccc(Cl)c3)CC2)cc1 | 1% | 6% | 13µM* | 15µM* | ?
CCCCN(C(=O)Cc1cccs1)c1nnc(-c2cccnc2)s1 | -2% | -3% | ? | ? | -14
CCCCn1c(N)c(N(CC(C)C)C(=O)c2ccc(S(=O)(=O)N3CCCCCC3)cc2)c(=O)[nH]c1=O | 3% | 14% | 4% | ? | 9
CCOC(=O)C1Nc2ccc(C(F)(F)F)cc2C2c3ccccc3CC12 (centres undefined) | ? | ? | 18µM* | 16µM* | -99*
COc1ccc(Cn2nnnc2C(c2ccccn2)N2CCN(c3ccc(O)cc3)CC2)cc1 (centres undefined) | . | . | -27% | ? | .
COc1ccc2nc(C)cc(N3CCOCC3)c2c1 | 7% | 0%[9.24 µM] | -26% | -24% | 13
COCC(=O)OCC(=O)N1N=C(c2ccc(Cl)cc2)CC1c1ccco1 (centres undefined) | -3% | -7% | -25% | -29% | -8
CN1CCC(OC(c2ccccc2)c2ccccc2)CC1 | -16% | 1% | -9% | -22% | -20
COc1cc(/C=N/NC(=O)CCC(=O)Nc2ccc(C)cc2)ccc1O | 6% | 12% | 0% | -1% | -1
Oc1ccc2ccccc2c1CN1CCCC1 | -19% | -24% | 1% | -14% | 27
CCOc1ccccc1NC(=O)CN(c1ccc(C)cc1)S(=O)(=O)c1c(C)noc1C | -13% | -15% | ? | ? | -8
O=[N+]([O-])c1ccc(NCCCc2ccccc2)cc1 | 0% | -7% | ? | 18µM* | -18
O=C(NCc1ccco1)C(Cc1ccccc1)N1C(=O)c2ccccc2C1=O (centres undefined) | 17% | 20% | 21µM* | -20% | 25
COc1ccc(C(C(=O)NC(C)(C)C)n2c(-c3ccc(C(F)(F)F)cc3)nc3ccccc32)cc1 (centres undefined) | 9% | 7% | 16µM* | ? | 10
O=C(O)c1cc([N+](=O)[O-])ccc1NCc1ccccc1 | -1% | -5% | 6% | -21% | -70*
Cc1ccc(NC(=O)c2ccc([N+](=O)[O-])o2)cc1C | 13µM* | 26µM* | 26µM* | 10µM* | -94*
CNS(=O)(=O)c1cccc(C(=O)OCC(=O)c2c(N)n(Cc3ccccc3)c(=O)n(C)c2=O)c1 | -9% | -7% | 15µM* | ? | 21
CCc1ccc(N/C(N)=N/c2nc(CSc3ccccn3)cc(=O)[nH]2)cc1 | -5% | -1% | 15µM* | 16µM* | -7
